Data reported in the supplement of paper PMC12494721.
Where a name gives a salt, the structure may show the parent alone.

Columns and labels:
Conditions in all cases: incubation time: 27 h, anaerobic, 37 °C;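 for the amine columns active = adjusted P below 0.05 in both replicates with a change the same way and a mean fold change under 0.8 or over 1.25; inactive = the rest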
[1] = system: Clostridium sporogenes DSM 1664; experiment: growth (OD595) fold change vs plate DMSO controls (fold change (ratio)); higher = more growth
Method in brief: (§1)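 Absorbance at 595 nm was read after shaking the anaerobic mGAM cultures, which had grown in 96-well plates for 27 h at 37 °C. After blank subtraction and background correction against 20 µM compound solutions in water, a calibration factor of 5 gave OD values. Growth is the fold change against the median of the plate's DMSO controls. Values are the mean of 2 biological replicates, with fold changes above 1.5 set to NA.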

Escherichia coli IAI1 [2] = experiment: as above
Method in brief: as §1

[3] = system: Klebsiella aerogenes DSM 30053; experiment: as above
Method in brief: as §1

[4] = system: Ruminococcus gnavus DSM 108212; experiment: as above
Method in brief: as §1

[5] = system: Klebsiella aerogenes DSM 30053; experiment: fold change of Histamine concentration vs plate DMSO controls (fold change (ratio)); higher = more amine produced, active = hit call of the paper (significant change in both replicates, either direction)
Method in brief: (§2)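 Amines were quantified by LC–triple-quadrupole MS in dynamic MRM mode against external calibration curves, with drift correction within each batch. The samples were whole anaerobic mGAM cultures of four gut bacterial strains, grown for 27 h at 37 °C in 80 µL wells and extracted with cold acetonitrile/methanol with 0.1% formic acid, then centrifuged. Values are reported as fold change over DMSO controls on the same plate. The mean of 2 biological replicates is given.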

[6] = system: Clostridium sporogenes DSM 1664; experiment: fold change of Tryptamine concentration vs plate DMSO controls (fold change (ratio)); higher = more amine produced, active = hit call of the paper (significant change in both replicates, either direction)
Method in brief: as §2

[7] = system: Ruminococcus gnavus DSM 108212; experiment: as above
Method in brief: as §2

Escherichia coli IAI1 [8] = experiment: fold change of Putrescine concentration vs plate DMSO controls (fold change (ratio)); higher = more amine produced, active = hit call of the paper (significant change in both replicates, either direction)
Method in brief: as §2

[9] = system: Klebsiella aerogenes DSM 30053; experiment: as above
Method in brief: as §2

Escherichia coli IAI1 [10] = experiment: fold change of Cadaverine concentration vs plate DMSO controls (fold change (ratio)); higher = more amine produced, active = hit call of the paper (significant change in both replicates, either direction)
Method in brief: as §2

[11] = system: Klebsiella aerogenes DSM 30053; experiment: as above
Method in brief: as §2

[12] = system: Ruminococcus gnavus DSM 108212; experiment: fold change of 2-Phenylethylamine concentration vs plate DMSO controls (fold change (ratio)); higher = more amine produced, active = hit call of the paper (significant change in both replicates, either direction)
Method in brief: as §2

Structure (SMILES)	growth [1]	growth (Escherichia coli IAI1 [2])	growth [3]	growth [4]	fold change of Histamine concentration [5]	fold change of Tryptamine concentration [6]	fold change of Tryptamine concentration [7]	fold change of Putrescine concentration (Escherichia coli IAI1 [8])	fold change of Putrescine concentration [9]	fold change of Cadaverine concentration (Escherichia coli IAI1 [10])	fold change of Cadaverine concentration [11]	fold change of 2-Phenylethylamine concentration [12]
CC(N)CCCC(C)(C)O (stereo not given) [Heptaminol hydrochloride] (20 µM)	1.01	1.1	0.998	1.12	0.999 (inactive)	0.988 (inactive)	1.01 (inactive)	1.05 (inactive)	1 (inactive)	1.04 (inactive)	0.994 (inactive)	1.05 (inactive)
C/C(=C1\CCOC(=O)S1)N(C=O)Cc1cnc(C)nc1N [Cycotiamine] (20 µM)	0.964	0.988	0.991	1.01	1.01 (inactive)	1.02 (inactive)	1.03 (inactive)	0.971 (inactive)	1.01 (inactive)	1.01 (inactive)	0.999 (inactive)	1.06 (inactive)
COc1cc(NC(C)CCCN)c2ncccc2c1 (stereo not given) [Primaquine diphosphate] (20 µM)	1.08	1.02	1.07	0.905	0.851 (inactive)	1.03 (inactive)	1.07 (inactive)	1.03 (inactive)	0.943 (inactive)	1 (inactive)	1.02 (inactive)	1.09 (inactive)
Nc1ncnc2c1ncn2[C@@H]1O[C@H](COP(=O)(O)O)[C@@H](O)[C@H]1O [5'-Adenylic acid] (50 µM)	0.902	0.983	1.04	1.03	0.938 (inactive)	0.951 (inactive)	1.01 (inactive)	1.01 (inactive)	1.03 (inactive)	0.905 (inactive)	1 (inactive)	0.989 (inactive)
NC(=O)c1ncn([C@@H]2O[C@H](CO)[C@@H](O)[C@H]2O)c1O [Mizoribine] (20 µM)	0.99	1.06	1.06	1	0.951 (inactive)	1.02 (inactive)	1.01 (inactive)	1.02 (inactive)	1.02 (inactive)	0.997 (inactive)	1.01 (inactive)	0.982 (inactive)
CCN1CCN(c2cc3c(cc2F)c(=O)c(C(=O)O)cn3C2CC2)CC1 [Enrofloxacin] (20 µM)	0.0184	0.0344	0.107	1.29	0.0794 (active)	0.0498 (active)	0.982 (inactive)	0.658 (inactive)	0.619 (active)	0.204 (active)	0.938 (inactive)	1.05 (inactive)
CN/C(=N\CCSCc1nc[nH]c1C)NC#N [Cimetidine] (20 µM)	1.03	1.02	1.07	1.18	0.893 (inactive)	0.981 (inactive)	0.997 (inactive)	1.02 (inactive)	0.979 (inactive)	1.03 (inactive)	1.01 (inactive)	1.01 (inactive)
CN1CCOC(c2ccccc2)c2ccccc2C1 (stereo not given) [Nefopam hydrochloride] (20 µM)	1.09	1	0.963	1.09	0.855 (inactive)	1.1 (inactive)	1.02 (inactive)	1.03 (inactive)	0.94 (inactive)	0.943 (inactive)	1.03 (inactive)	1.03 (inactive)
Cc1cc(CC(=O)O)n(C)c1C(=O)c1ccc(Cl)cc1 [Zomepirac sodium salt] (20 µM)	1.21	0.969	0.981	1.13	1.05 (inactive)	0.971 (inactive)	0.972 (inactive)	1.04 (inactive)	1.01 (inactive)	1.01 (inactive)	0.984 (inactive)	0.968 (inactive)
Cc1ccc(C(=O)c2cc(O)c(O)c([N+](=O)[O-])c2)cc1 [Tolcapone] (20 µM)	1.11	0.961	0.997	1.19	1.01 (inactive)	0.908 (inactive)	0.983 (inactive)	1.33 (inactive)	0.998 (inactive)	0.981 (inactive)	1 (inactive)	0.971 (inactive)
CC1=C(C(=O)O)N2C(=O)[C@@H](NC(=O)[C@H](N)C3=CCC=CC3)[C@H]2SC1 [Cephradine monohydrate] (20 µM)	1.11	1.04	1.02	1.07	0.968 (inactive)	1.04 (inactive)	1 (inactive)	1.05 (inactive)	1 (inactive)	0.921 (inactive)	0.988 (inactive)	0.994 (inactive)
O=C(COc1ccc(Cl)cc1)N1CCN(Cc2ccc3c(c2)OCO3)CC1 [Fipexide hydrochloride] (20 µM)	1.05	0.947	0.961	0.87	1 (inactive)	0.943 (inactive)	0.945 (inactive)	1 (inactive)	1.01 (inactive)	0.953 (inactive)	1.01 (inactive)	0.916 (inactive)
CC(C)(CO)[C@@H](O)C(=O)NCCC(=O)NCCSSCCNC(=O)CCNC(=O)[C@H](O)C(C)(C)CO [D-Pantethine] (20 µM)	1.09	0.976	1.02	0.955	0.976 (inactive)	1.03 (inactive)	0.986 (inactive)	1 (inactive)	1.03 (inactive)	1.03 (inactive)	1 (inactive)	1.02 (inactive)
Clc1cccc(Cl)c1NC1=NCCN1 [Clonidine hydrochloride] (20 µM)	0.856	0.984	0.989	0.99	1.04 (inactive)	0.953 (inactive)	1.09 (inactive)	0.995 (inactive)	1.01 (inactive)	0.996 (inactive)	0.992 (inactive)	1.08 (inactive)
COC(=O)C1=C(C)NC(C)=C(C(=O)OC2CCCN(Cc3ccccc3)C2)C1c1cccc([N+](=O)[O-])c1 (stereo not given) [Benidipine hydrochloride] (20 µM)	1.1	1.23	1.02	0.864	0.929 (inactive)	0.912 (inactive)	0.983 (inactive)	1.24 (inactive)	1.02 (inactive)	0.989 (inactive)	1.02 (inactive)	0.986 (inactive)
NS(=O)(=O)c1cc2c(cc1C(F)(F)F)NCNS2(=O)=O [Hydroflumethiazide] (20 µM)	0.947	1.05	0.989	0.941	0.965 (inactive)	0.92 (inactive)	0.987 (inactive)	1.06 (inactive)	1.01 (inactive)	1 (inactive)	1.01 (inactive)	0.935 (inactive)
Cc1cnc(C(=O)NCCc2ccc(S(=O)(=O)NC(=O)NC3CCCCC3)cc2)cn1 [Glipizide] (20 µM)	1.11	0.966	1.04	1.08	0.94 (inactive)	1.01 (inactive)	0.99 (inactive)	0.989 (inactive)	0.998 (inactive)	0.973 (inactive)	1 (inactive)	1.03 (inactive)
OC[C@@H](O)[C@@H](O)CO [Erythritol] (50 µM)	0.882	1.12	0.977	1.02	1.05 (inactive)	1 (inactive)	0.974 (inactive)	1.03 (inactive)	0.995 (inactive)	1.05 (inactive)	0.993 (inactive)	0.945 (inactive)
CC(=O)Oc1cc2c(s1)CCN(C(C(=O)C1CC1)c1ccccc1F)C2 (stereo not given) [Prasugrel] (20 µM)	1.1	1.02	1	0.989	1 (inactive)	0.957 (inactive)	0.985 (inactive)	0.983 (inactive)	1.01 (inactive)	1.03 (inactive)	0.994 (inactive)	0.965 (inactive)
CC1(C)OC(=O)NC1=O [Dimethadione] (20 µM)	0.999	0.98	0.949	1.02	0.952 (inactive)	1.03 (inactive)	0.747 (inactive)	1.02 (inactive)	1 (inactive)	1.01 (inactive)	0.992 (inactive)	0.853 (inactive)
CC[N+](C)(CC)CCOC(=O)C1c2ccccc2Oc2ccccc21 [Methantheline bromide] (20 µM)	0.956	1.01	0.979	0.897	1.05 (inactive)	0.999 (inactive)	1.01 (inactive)	1.04 (inactive)	1.01 (inactive)	1.02 (inactive)	0.984 (inactive)	1.05 (inactive)
N[C@@H](Cc1c[nH]c2ccccc12)C(=O)O [L-Tryptophan] (20 µM)	1.02	0.993	0.989	1.19	1.02 (inactive)	1.04 (inactive)	1.05 (inactive)	0.985 (inactive)	0.995 (inactive)	1.03 (inactive)	0.993 (inactive)	1.08 (inactive)
Cn1c(=O)c2[nH]cnc2n(C)c1=O [Aminophylline] (20 µM)	0.81	0.991	0.955	0.972	0.965 (inactive)	1.06 (inactive)	0.972 (inactive)	1.17 (inactive)	1.02 (inactive)	1.01 (inactive)	1 (inactive)	0.939 (inactive)
OCCN1CCN(CC/C=C2/c3ccccc3Sc3ccc(Cl)cc32)CC1 [Zuclopenthixol dihydrochloride] (20 µM)	0.904	1.25	1.01	0.937	1.03 (inactive)	0.993 (inactive)	0.919 (inactive)	1.31 (inactive)	0.994 (inactive)	1.09 (inactive)	0.992 (inactive)	0.947 (inactive)
CC1=C(/C=C/C(C)=C/C=C/C(C)=C\C(=O)O)C(C)(C)CCC1 [Isotretinoin] (20 µM)	0.96	0.987	1.02	1.02	0.996 (inactive)	0.977 (inactive)	1.04 (inactive)	1.01 (inactive)	1.02 (inactive)	0.97 (inactive)	0.991 (inactive)	1.05 (inactive)
